# From the supplement of paper PMC9446081
# ± gives the standard deviation of the averaged measurements.
# Key:
# Assay in all cases: relative enzymatic activity vs untreated control (fraction); higher = less inhibition
# Conditions in all cases: 100 µM; incubation time: 2 h at 37 C
# [1] = test system: DNA gyrase
# Procedure: (§1)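 In vitro enzymatic inhibition assays (ProFoldin kits) for 12 purified essential E. coli enzymes or complexes, each treated with 218 active antibacterial compounds at 100 µM for 2 h at 37°C. Read-outs were fluorescence or absorbance (phosphate detection, dye binding), converted to activity via standard curves and expressed relative to untreated DMSO controls.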
# [2] = target: DNA helicase (UniProt P0ACB1)
# Chain of DNA helicase (P0ACB1 whole entry): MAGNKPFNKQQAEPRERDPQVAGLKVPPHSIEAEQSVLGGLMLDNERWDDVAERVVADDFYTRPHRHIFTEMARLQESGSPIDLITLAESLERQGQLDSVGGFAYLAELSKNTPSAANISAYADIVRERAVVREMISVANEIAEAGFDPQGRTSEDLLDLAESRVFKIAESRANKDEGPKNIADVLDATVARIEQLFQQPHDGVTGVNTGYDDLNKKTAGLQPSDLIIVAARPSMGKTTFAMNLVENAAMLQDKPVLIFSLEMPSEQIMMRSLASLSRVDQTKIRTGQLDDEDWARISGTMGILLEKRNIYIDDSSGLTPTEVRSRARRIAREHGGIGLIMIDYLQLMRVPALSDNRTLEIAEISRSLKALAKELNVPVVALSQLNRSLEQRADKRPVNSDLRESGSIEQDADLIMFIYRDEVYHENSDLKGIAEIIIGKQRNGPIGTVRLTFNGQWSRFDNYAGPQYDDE
# Procedure: as §1
# [3] = target: DNA ligase (UniProt B1XA82)
# Chain of DNA ligase (B1XA82 whole entry): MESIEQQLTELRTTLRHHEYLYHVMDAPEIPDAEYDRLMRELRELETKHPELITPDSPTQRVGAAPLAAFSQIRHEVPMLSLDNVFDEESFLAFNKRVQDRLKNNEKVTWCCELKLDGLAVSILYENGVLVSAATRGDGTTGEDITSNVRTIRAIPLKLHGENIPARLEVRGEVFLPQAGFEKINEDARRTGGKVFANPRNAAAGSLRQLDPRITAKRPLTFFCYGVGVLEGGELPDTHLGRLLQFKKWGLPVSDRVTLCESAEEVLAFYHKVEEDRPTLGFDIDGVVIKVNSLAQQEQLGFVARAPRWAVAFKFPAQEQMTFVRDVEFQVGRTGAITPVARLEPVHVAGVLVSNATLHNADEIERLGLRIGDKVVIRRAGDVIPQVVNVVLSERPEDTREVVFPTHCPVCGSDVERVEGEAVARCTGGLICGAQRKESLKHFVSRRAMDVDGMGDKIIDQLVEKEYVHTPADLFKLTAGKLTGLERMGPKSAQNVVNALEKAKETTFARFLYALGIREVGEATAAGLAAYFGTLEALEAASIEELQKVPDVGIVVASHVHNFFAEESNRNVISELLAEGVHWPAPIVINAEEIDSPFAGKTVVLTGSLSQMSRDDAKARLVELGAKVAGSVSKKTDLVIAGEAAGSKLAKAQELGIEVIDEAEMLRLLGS
# Procedure: as §1
# [4] = target: DNA polymerase (UniProt P10443)
# Chain of DNA polymerase (P10443 whole entry): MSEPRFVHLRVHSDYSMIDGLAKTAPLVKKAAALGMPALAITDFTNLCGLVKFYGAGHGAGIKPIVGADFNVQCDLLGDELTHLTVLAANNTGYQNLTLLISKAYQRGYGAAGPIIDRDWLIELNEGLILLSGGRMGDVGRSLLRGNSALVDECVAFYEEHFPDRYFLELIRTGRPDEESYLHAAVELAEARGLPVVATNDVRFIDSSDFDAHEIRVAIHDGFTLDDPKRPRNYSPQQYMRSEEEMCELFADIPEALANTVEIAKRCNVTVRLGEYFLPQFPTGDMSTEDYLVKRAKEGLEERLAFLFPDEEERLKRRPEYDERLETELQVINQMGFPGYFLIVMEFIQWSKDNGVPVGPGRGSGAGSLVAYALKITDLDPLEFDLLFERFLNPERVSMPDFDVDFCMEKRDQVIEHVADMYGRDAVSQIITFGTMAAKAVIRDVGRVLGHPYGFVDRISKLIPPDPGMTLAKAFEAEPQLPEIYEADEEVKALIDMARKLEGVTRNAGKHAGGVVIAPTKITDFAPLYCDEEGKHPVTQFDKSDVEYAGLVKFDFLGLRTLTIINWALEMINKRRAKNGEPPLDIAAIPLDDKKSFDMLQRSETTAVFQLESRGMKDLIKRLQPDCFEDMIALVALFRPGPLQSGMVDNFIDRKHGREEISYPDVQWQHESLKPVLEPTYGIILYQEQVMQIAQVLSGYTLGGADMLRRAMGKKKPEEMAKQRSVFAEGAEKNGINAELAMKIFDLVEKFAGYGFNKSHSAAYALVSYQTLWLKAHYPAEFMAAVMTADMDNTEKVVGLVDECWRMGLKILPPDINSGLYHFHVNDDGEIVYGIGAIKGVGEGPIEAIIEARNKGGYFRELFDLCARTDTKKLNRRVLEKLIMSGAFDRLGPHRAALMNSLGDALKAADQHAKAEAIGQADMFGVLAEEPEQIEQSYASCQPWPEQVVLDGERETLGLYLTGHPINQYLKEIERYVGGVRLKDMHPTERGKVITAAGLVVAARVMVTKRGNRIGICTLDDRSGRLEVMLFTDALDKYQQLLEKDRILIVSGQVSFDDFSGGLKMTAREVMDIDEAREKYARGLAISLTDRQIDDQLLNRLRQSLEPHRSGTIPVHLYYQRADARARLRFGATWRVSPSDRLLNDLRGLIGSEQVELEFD
# Procedure: as §1
# [5] = target: DNA primase (UniProt P0ABS7)
# Chain of DNA primase (P0ABS7 whole entry): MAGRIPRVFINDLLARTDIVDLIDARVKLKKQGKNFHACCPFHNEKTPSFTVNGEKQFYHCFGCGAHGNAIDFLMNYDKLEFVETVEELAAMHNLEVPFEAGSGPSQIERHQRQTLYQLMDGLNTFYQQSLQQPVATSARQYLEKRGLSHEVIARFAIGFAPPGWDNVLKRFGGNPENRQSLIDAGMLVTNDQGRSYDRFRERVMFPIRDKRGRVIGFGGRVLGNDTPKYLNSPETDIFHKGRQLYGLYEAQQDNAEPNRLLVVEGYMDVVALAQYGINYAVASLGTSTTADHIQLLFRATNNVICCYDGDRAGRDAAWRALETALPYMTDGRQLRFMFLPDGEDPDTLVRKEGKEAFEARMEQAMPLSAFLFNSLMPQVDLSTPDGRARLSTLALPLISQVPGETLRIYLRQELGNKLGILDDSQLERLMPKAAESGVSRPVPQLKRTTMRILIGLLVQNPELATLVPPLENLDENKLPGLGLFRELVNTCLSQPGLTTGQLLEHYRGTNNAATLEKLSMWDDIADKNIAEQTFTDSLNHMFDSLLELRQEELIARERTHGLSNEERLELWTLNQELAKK
# Procedure: as §1
# [6] = target: GlmU (UniProt A7ZTU1)
# Chain of GlmU (A7ZTU1 whole entry, looked up): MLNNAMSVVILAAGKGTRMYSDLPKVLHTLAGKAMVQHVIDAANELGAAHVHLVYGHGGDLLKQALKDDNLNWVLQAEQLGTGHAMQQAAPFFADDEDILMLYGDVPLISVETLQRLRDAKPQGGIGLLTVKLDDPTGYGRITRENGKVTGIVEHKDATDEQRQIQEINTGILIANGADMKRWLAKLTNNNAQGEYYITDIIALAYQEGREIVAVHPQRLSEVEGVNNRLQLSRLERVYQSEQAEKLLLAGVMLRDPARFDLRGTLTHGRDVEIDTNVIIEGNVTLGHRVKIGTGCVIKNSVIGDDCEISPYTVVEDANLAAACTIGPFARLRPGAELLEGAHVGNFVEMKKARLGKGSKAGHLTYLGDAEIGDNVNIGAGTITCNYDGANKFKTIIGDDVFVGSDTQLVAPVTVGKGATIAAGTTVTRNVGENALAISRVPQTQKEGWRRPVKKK
# Procedure: as §1
# [7] = target: Guanlyate kinase (UniProt Q0TBG1)
# Chain of Guanlyate kinase (Q0TBG1 whole entry): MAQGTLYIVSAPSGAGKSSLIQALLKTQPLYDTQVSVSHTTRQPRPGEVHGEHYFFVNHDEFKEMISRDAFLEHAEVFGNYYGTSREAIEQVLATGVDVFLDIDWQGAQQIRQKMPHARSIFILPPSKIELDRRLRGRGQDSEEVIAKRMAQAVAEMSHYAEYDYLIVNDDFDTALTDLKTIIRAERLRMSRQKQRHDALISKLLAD
# Procedure: as §1
# [8] = target: MurA (UniProt Q3YX52)
# Chain of MurA (Q3YX52 whole entry): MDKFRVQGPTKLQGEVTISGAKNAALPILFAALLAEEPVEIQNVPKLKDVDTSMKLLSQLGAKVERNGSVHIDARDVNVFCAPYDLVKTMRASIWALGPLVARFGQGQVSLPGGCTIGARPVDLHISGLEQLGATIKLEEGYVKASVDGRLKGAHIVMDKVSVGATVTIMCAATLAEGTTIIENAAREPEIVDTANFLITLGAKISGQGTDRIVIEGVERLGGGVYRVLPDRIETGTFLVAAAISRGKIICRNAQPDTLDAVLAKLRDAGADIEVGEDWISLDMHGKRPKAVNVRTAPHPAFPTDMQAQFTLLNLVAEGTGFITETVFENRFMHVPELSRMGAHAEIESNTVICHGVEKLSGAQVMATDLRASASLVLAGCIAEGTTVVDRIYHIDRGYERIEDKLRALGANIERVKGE
# Procedure: as §1
# [9] = test system: RNA polymerase
# Procedure: as §1
Structure (SMILES),relative enzymatic activity [1],relative enzymatic activity [2],relative enzymatic activity [3],relative enzymatic activity [4],relative enzymatic activity [5],relative enzymatic activity [6],relative enzymatic activity [7],relative enzymatic activity [8],relative enzymatic activity [9]
COP(=S)(OC)Oc1cc(Cl)c(Cl)cc1Cl,1.01 ± 0.21,0.105 ± 0.011,0.991 ± 0.28,1.39 ± 0.45,0.737 ± 0.2,1.09 ± 0.043,1.07 ± 0.027,0.585 ± 0.13,0.851 ± 0.025
Cc1nc2c(=O)n(C)c(=O)nc-2n(C)n1,0.498 ± 0.2,0.6 ± 0.18,0.827 ± 0.053,1.04 ± 0.11,0.8 ± 0.023,0.927 ± 0.071,0.881 ± 0.045,0.131 ± 0.035,0.925 ± 0.15
Oc1cc(Cl)ccc1Oc1ccc(Cl)cc1Cl,1.04 ± 0.057,0.187 ± 0.1,0.856 ± 0.26,0.495 ± 0.69,0.839 ± 0.013,1.113 ± 0.0014,1 ± 0.059,0.846 ± 0.081,0.935 ± 0.17
CC(=O)Oc1ccc(Cl)c2cccnc12,0.756 ± 0.36,0.577 ± 0.29,0.965 ± 0.18,1.09 ± 0.17,0.8364 ± 0.0049,0.987 ± 0.052,0.892 ± 0.12,0.873 ± 0.19,0.7397 ± 0.0065
CCn1cc(C(=O)[O-])c(=O)c2cc3c(cc21)OCO3.[K+],0.128 ± 0.074,0.576 ± 0.11,1.21 ± 0.081,1.08 ± 0.18,0.826 ± 0.033,0.959 ± 0.029,0.892 ± 0.14,0.798 ± 0.13,0.7827 ± 0.0058
Cn1ncnc2c(=O)n(C)c(=O)nc1-2,0.373 ± 0.21,0.533 ± 0.13,1.08 ± 0.28,0.994 ± 0.056,0.758 ± 0.047,0.966 ± 0.021,0.88 ± 0.059,0.129 ± 0.027,0.587 ± 0.6
O=S(=O)(O)O.Oc1cccc2cccnc12,0.857 ± 0.31,0.653 ± 0.14,1.05 ± 0.1,1.34 ± 0.49,0.441 ± 0.18,0.987 ± 0.048,0.981 ± 0.14,0.768 ± 0.011,0.862 ± 0.094
O=[N+]([O-])c1ccc(N(CCO)CCO)c2c1no[n+]2[O-],1.22 ± 0.18,0.793 ± 0.094,1.49 ± 0.15,0.69 ± 0.21,0.559 ± 0.099,0.935 ± 0.067,0.448 ± 0.049,0.106 ± 0.026,0.679 ± 0.032
O=[N+]([O-])C(Br)(CO)CO,0.108 ± 0.15,0.618 ± 0.27,0.897 ± 0.11,0.327 ± 0.015,0.596 ± 0.031,0.198 ± 0.059,0.943 ± 0.084,0.0632 ± 0.019,0.348 ± 0.045
C[CH2][Hg][S]c1ccccc1C(=O)[O-].[Na+],0.069 ± 0.018,0.749 ± 0.37,1.12 ± 0.031,0.94 ± 0.3,0.649 ± 0.14,1.07 ± 0.093,1.03 ± 0.11,0.212 ± 0.01,0.959 ± 0.048
Cc1c(N)nc([C@H](CC(N)=O)NC[C@@H](N)C(N)=O)nc1C(=O)N[C@H](C(=O)N[C@@H](C)[C@H](O)[C@@H](C)C(=O)N[C@@H](C(=O)NCCc1nc(-c2nc(C(=O)NCCC[S+](C)C)cs2)cs1)[C@@H](C)O)[C@@H](O[C@H]1O[C@H](CO)[C@H](O)[C@@H](O)[C@H]1O[C@H]1O[C@H](CO)[C@@H](O)[C@H](OC(N)=O)[C@@H]1O)c1c[nH]cn1,0.0451 ± 0.064,0.749 ± 0.38,1.26 ± 0.078,0.485 ± 0.028,0.878 ± 0.06,0.998 ± 0.07,0.96 ± 0.12,0.863 ± 0.16,0.866 ± 0.032
CN[C@H]1C[C@@H](N)[C@H](O)[C@@H](O[C@@H]2O[C@H](CO)[C@H](O)[C@@H]3O[C@@]4(O[C@H]23)O[C@H]([C@@H](N)CO)[C@H](O)[C@H](O)[C@H]4O)[C@@H]1O,0.984 ± 0.14,0.571 ± 0.16,0.95 ± 0.14,1.19 ± 0.24,0.883 ± 0.02,1.029 ± 0.0074,0.933 ± 0.098,0.86 ± 0.2,0.8209 ± 0.0048
[O-][n+]1ccccc1[S][Zn][S]c1cccc[n+]1[O-],0.849 ± 0.41,0.647 ± 0.14,1.08 ± 0.083,1.1 ± 0.13,0.788 ± 0.27,1.03 ± 0.0055,1.06 ± 0.052,0.109 ± 0.033,0.954 ± 0.052
CN1C(=O)[C@]23CC4=CC=C[C@H](O)[C@H]4N2C(=O)[C@@]1(CO)SS3,0.669 ± 0.11,0.55 ± 0.14,1.06 ± 0.038,0.477 ± 0.68,0.859 ± 0.019,0.992 ± 0.012,0.947 ± 0.12,0.309 ± 0.13,0.838 ± 0.12
CC(=O)[O][Hg][c]1ccccc1,0.0283 ± 0.04,0.415 ± 0.038,1.16 ± 0.04,0.285 ± 0.017,0.749 ± 0.28,0.987 ± 0.21,3.32 ± 0.43,0.474 ± 0.35,0.462 ± 0.044
CNC1C(O)C(OC2C(N)CC(N)C(OC3OC(C(C)O)C(O)C(O)C3N)C2O)OCC1(C)O (stereo unspecified),1.19 ± 0.12,0.447 ± 0.021,1 ± 0.031,1.37 ± 0.52,0.749 ± 0.25,0.973 ± 0.059,0.936 ± 0.045,0.77 ± 0.12,0.879 ± 0.05
O=C1C=C2C(=CCOC2O)O1 (stereo unspecified),0.0893 ± 0.13,0.409 ± 0.021,1.08 ± 0.17,0.547 ± 0.19,0.632 ± 0.14,0.811 ± 0.21,1.09 ± 0.049,0.0624 ± 0.018,0.56 ± 0.17
CCCCCCCCCCCCCCCC[n+]1ccccc1,1.17 ± 0.056,0.0233 ± 0.0026,0.134 ± 0.0094,0.0267 ± 0.011,0.341 ± 0.023,0.19333 ± 8.8e-05,0.0415 ± 0.016,0.0717 ± 0.02,0.617 ± 0.64
Cc1c(N)nc([C@H](CC(N)=O)NC[C@@H](N)C(N)=O)nc1C(=O)N[C@H](C(=O)N[C@@H](C)[C@H](O)[C@@H](C)C(=O)N[C@@H](C(=O)NCCc1nc(-c2nc(C(=O)NCCC[S+](C)C)cs2)cs1)[C@@H](C)O)[C@@H](O[C@H]1O[C@H](CO)[C@H](O)[C@@H](O)[C@H]1O[C@H]1O[C@H](CO)[C@@H](O)[C@H](OC(N)=O)[C@@H]1O)c1cnc[nH]1,0.0494 ± 0.07,0.504 ± 0.71,1.121 ± 0.005,0.911 ± 0.2,0.801 ± 0.0016,1.06 ± 0.057,1.03 ± 0.061,0.787 ± 0.087,0.875 ± 0.077
CCCCCCCCCCCCCCCC[N+](C)(C)C.[Br-],1.21 ± 0.19,0.026 ± 0.0026,0.171 ± 0.036,0.0569 ± 0.0052,0.371 ± 0.042,0.235 ± 0.047,0.6144 ± 0.0056,0.0751 ± 0.018,0.162 ± 0.021
CN(C)[C@@H]1C(=O)[C@@H](C(N)=O)C(=O)[C@@]2(O)C(=O)[C@H]3C(=O)c4c(O)ccc(Cl)c4[C@@](C)(O)[C@H]3C[C@@H]12,0.69 ± 0.15,0.484 ± 0.12,0.931 ± 0.077,0.474 ± 0.67,0.778 ± 0.016,1.01 ± 0.018,0.879 ± 0.079,0.617 ± 0.21,0.739 ± 0.086
CCCCCCCCCCCCCCCC[n+]1ccccc1.[Cl-],1.22 ± 0.054,0.0141 ± 0.0023,0.581 ± 0.2,0.0538 ± 0.0068,0.3763 ± 0.00042,0.16 ± 0.039,0.2 ± 0.092,0.0629 ± 0.0016,0.2601 ± 0.0012
CN(C)[C@@H]1C(=O)[C@H](C(N)=O)C(=O)[C@@]2(O)C(=O)[C@@H]3C(=O)c4c(O)cccc4[C@@](C)(O)[C@H]3C[C@@H]12,0.891 ± 0.31,0.615 ± 0.21,0.943 ± 0.033,0.874 ± 0.1,0.801 ± 0.02,1.03 ± 0.011,0.846 ± 0.13,0.379 ± 0.13,0.7359 ± 0.0054
CN(C)[C@@H]1C(=O)C(C(N)=O)=C(O)[C@@]2(O)C(O)=C3C(=O)c4c(O)cccc4[C@](C)(O)[C@H]3C[C@@H]12,1.15 ± 0.25,0.475 ± 0.031,1.06 ± 0.1,1.11 ± 0.24,0.753 ± 0.025,1.05 ± 0.084,0.836 ± 0.089,0.144 ± 0.0081,0.809 ± 0.1
